# Results taken from PubChem BioAssay (NCATS).
# Results filed as inconclusive are left out. Calls of active or inactive are those of the source. Unless noted, no rule for the calls is given here.
# Columns and labels:
# [1] = qHTS profiling of the MIPE4 collection as inhibitors of Plasmodium falciparum (3D7) proliferation (AID 743344);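 also: scaled between DMSO vehicle wells and 0.29 µM artemisinin as full inhibition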; conditions: P. falciparum 3D7 in erythrocytes, SYBR Green DNA fluorescence, 72 h; at 28.5 µM unless noted
# In short: (§1)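 Parasite DNA was quantified by SYBR Green I fluorescence (ex 485, em 535 nm) after overnight lysis in saponin/Triton buffer at room temperature. Cultures at 0.3% parasitemia and 2.5% hematocrit were first exposed to compound for 72 h at 37 C; signals were normalised to artemisinin (0.29 uM) and vehicle wells.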
# [2] = qHTS profiling of the MIPE4 collection as inhibitors of Plasmodium falciparum (DD2) proliferation (AID 743345); conditions: P. falciparum Dd2 in erythrocytes, SYBR Green DNA, 72 h; at 28.5 µM unless noted
# In short: as §1
# [3] = qHTS profiling of the MIPE4 collection as inhibitors of Plasmodium falciparum (DD2) proliferation (Rep 2) (AID 743346); conditions: P. falciparum Dd2 in erythrocytes, SYBR Green DNA, 72 h; at 28.5 µM unless noted
# In short: as §1
# [4] = qHTS profiling of the MIPE4 collection as inhibitors of Plasmodium falciparum (HB3) proliferation (AID 743347);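 also: plate controls were DMSO vehicle wells for no effect and artemisinin wells for full effect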; conditions: P. falciparum HB3 in erythrocytes, SYBR Green DNA, 72 h; at 28.5 µM unless noted
# In short: as §1
# [5] = High-throughput drug toxicity screening in the BPDCN cell line Gen2.2 (AID 1224824); conditions: Gen2.2 BPDCN cells; at 45.8 µM (top of the series) unless noted;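 also: cells exposed to compounds for 48 h before reading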
# In short: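 Gen2.2 cells, 500 per well in phenol red-free RPMI with 10% FBS, exposed to compounds 48 h at 37 C, 5% CO2; viability by CellTiter-Glo luminescence. Percent activity scaled to DMSO (100%) and 9.2 uM bortezomib final (0%).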
# [6] = High-throughput drug toxicity screening in the BPDCN cell line Cal-1 (AID 1224825); conditions: Cal-1 BPDCN cell viability, qHTS; at 45.8 µM (top of the series) unless noted
# In short: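 Percent activity derived from CellTiter-Glo luminescence, scaling DMSO to 100% and 9.2 uM final bortezomib to 0%. BPDCN Cal-1 cells (500/well, RPMI plus 10% FBS) incubated with compounds 48 hours at 37C before reading.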
# [7] = qHTS assay for measurement of the activity of small molecule inhibitors on Zika virus induced Caspase-3 activity in human iPSC derived neural progenitor cells (hNPCs) (AID 1224857; active = well fitted curve in the direction sought with a large enough effect; an effect the other way counts as inactive or inconclusive; also: nearly all actives have a fitted effect of over 65% in size; also: potency is read from the fitted curve at half-maximal effect)
# In short: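 Zika virus (2 FFU/cell) infection of human iPSC-derived NPCs, 6 h, following 1 h compound preincubation. Read-out: Caspase-Glo 3/7 luminescence.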
# [8] = qHTS assay for measurement of the activity of small molecule inhibitors on Zika virus induced Caspase-3 activity in human astrocytoma cells (AID 1224859; active = well fitted curve in the direction sought with a large enough effect; an effect the other way counts as inactive or inconclusive; also: potency is read from the fitted curve at half-maximal effect)
# In short: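 Caspase activation in ZIKV-infected SNB-19 cells (2 FFU/cell, 6 h) measured by Caspase-Glo 3/7 luminescence after 30 min RT; compound pre-incubated 1 h; normalised to uninfected and infected controls.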
# [9] = qHTS Assay for Identifying Gametocytocidal Compounds (AID 743244; active = well fitted curve in the direction sought with a large enough effect; an effect the other way counts as inactive or inconclusive; also: potency is read from the fitted curve at half-maximal effect;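 as to max response: % is scaled to controls: 0 for no effect and ±100 for the full control effect; actives lower the fluorescent signal which means gametocytes are killed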); conditions: P. falciparum 3D7 stage III-V gametocytes, alamarBlue, 72 h; max response: stronger effect = lower value
# In short: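 Fluorescence at Ex 525/Em 598 nm, recorded 24 h after alamarBlue addition, reports residual metabolic activity of 3D7 gametocytes (stages III–V) following 72 h compound exposure at 37 °C, 5% CO2.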
# [10] = qHTS profiling for inhibitors of Plasmodium falciparum (3D7) proliferation (AID 743322);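 also: infected erythrocytes exposed to compound for 72 h before lysis; 100% = DMSO vehicle wells and 0% = 0.29 µM artemisinin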; conditions: P. falciparum 3D7 proliferation; at 28.7 µM (top of the series) unless noted
# In short: as §1
# [11] = qHTS profiling for inhibitors of Plasmodium falciparum (DD2) proliferation (AID 743323); conditions: lower = more inhibition; at 28.7 µM (top of the series) unless noted
# In short: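 Parasite DNA quantified by SYBR Green fluorescence (ex 485, em 535 nm) after saponin/Triton lysis and overnight dark incubation. Cultures: 0.3% parasitemia, 2.5% hematocrit, 72 h, 37 C; data scaled between DMSO and 0.29 uM artemisinin.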
# [12] = qHTS profiling for inhibitors of Plasmodium falciparum (HB3) proliferation (AID 743324; active = well fitted curve in the direction sought with a large enough effect; an effect the other way counts as inactive or inconclusive;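 also: 100% = DMSO vehicle wells and 0% = artemisinin-treated control wells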); conditions: Plasmodium falciparum HB3 blood-stage proliferation; at 28.7 µM (top of the series) unless noted
# In short: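 SYBR Green fluorescence (485 ex/535 em) of lysed cultures, incubated overnight at room temperature in the dark, quantifies parasite DNA. Infected erythrocytes at 0.3% parasitemia and 2.5% hematocrit were exposed 72 h; values normalized to DMSO and 0.29 uM artemisinin controls.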
Structure (SMILES),"parasite growth, % of DMSO control [1] [%]","parasite growth remaining, % of DMSO control (lower = more inhibition) [2] [%]","parasite growth, % of control (lower = inhibition) [3] [%]","growth, % of control [4] [%]","cell viability, % of control (lower = more cytotoxic) [5] [%]",viability (% of control) [6] [%],Potency [7],Potency [8],Potency [9],remaining parasite growth % (stronger effect = lower value) [10] [%],"activity, percent of control [11] [%]","remaining proliferation (% of control), lower = more inhibition [12] [%]",max response [9]
CCOC(=O)c1c(CSc2ccccc2)n(C)c2cc(Br)c(O)c(CN(C)C)c12,8.99,10.6,12.1,2.97,164,52.2,inactive,inactive,,,,,
N[C@@H](CC(=O)N1CCn2c(nnc2C(F)(F)F)C1)Cc1cc(F)c(F)cc1F,94.7,104,84.5,104,162,111,inactive,inactive,,,,,
CO[C@H]1O[C@@H]2O[C@@]3(C)CC[C@@H]4[C@@H](C)CC[C@@H]([C@H]1C)[C@@]24OO3,20.7,7.38,9.94,46,62.1,31.3,inactive,inactive,11.8 nM (active),,,,
Nc1ccn([C@@H]2O[C@H](CO)[C@@H](O)[C@H]2O)c(=O)n1,89.8,97.8,117,108,86.2,11.3,inactive,inactive,,,,,
Cc1ccc(NC(=O)c2ccc(CN3CCN(C)CC3)cc2)cc1Nc1nc(-c2cccnc2)cs1,9.29,12,12.5,4.3,14.8,6.7,inactive,inactive,,0.463,5.7,4.39,
NC(=O)c1ccc(N(C(N)=O)c2c(F)cccc2F)nc1-c1ccc(F)cc1F,,104,59.1,78.7,215,92.1,inactive,inactive,,84.7,83.3,85.6,15.2% (inactive)
N=C1SC(=Cc2ccc(-c3ccc4c(c3)C(=O)NC4=O)o2)C(=O)N1c1ccc(Br)cc1,9.09,,30.9,9.17,13.7,35.6,inactive,inactive,,,,,
Cc1ccc2c(c1)C(=O)[C@]1(O)CCN(c3ccccc3)C1=N2,70.4,90.7,89.8,76.8,91,34.3,inactive,inactive,,,,,
O=C1CCCC(=O)C1C(=O)c1ccc(C(F)(F)F)cc1[N+](=O)[O-],90.1,103,114,93.4,124,101,inactive,inactive,,,,,
COc1ccc2nc3cc(Cl)ccc3c(Nc3cc(CN4CCCC4)c(O)c(CN4CCCC4)c3)c2n1,7.61,6.47,7.91,13.2,21.4,8.39,inactive,inactive,,-1.29,-0.214,-0.744,
OC(c1cc(C(F)(F)F)nc2c(C(F)(F)F)cccc12)C1CCCCN1 (stereo not drawn),11,9.36,23.2,61.8,9.36,7.54,inactive,inactive,,,,,
COc1ccc2c(c1)CC[C@H]1[C@@H]2CC[C@]2(C)[C@@H](NCCCCCCN3C(=O)C=CC3=O)CC[C@H]12,,95.3,,,154,43,inactive,inactive,,,,,
O=C(O)C1=NC(C(=O)O)CC(C=CN2c3cc(O)c(OC4OC(CO)C(O)C(O)C4O)cc3CC2C(=O)O)=C1 (stereo not drawn),93,104,76.3,92,267,136,inactive,inactive,,,,,
O=C(C=Cc1ccc(O)cc1)c1ccc(O)cc1O,19.6,52.6,39.1,15.1,1.49,4.05,1660 nM (active),2090 nM (active),,,,,
NCc1c[nH]c(=S)n1[C@H]1CCc2c(F)cc(F)cc2C1,15.7,12.9,13.8,4.48,61.4,34.2,inactive,inactive,,,,,
CCNC(=O)CCCC=CC[C@@H]1[C@H](C=CC(O)CCc2ccccc2)[C@@H](O)C[C@@H]1O (stereo partly drawn),,127,60.3,74.9,108,21,inactive,inactive,,,,,
O=C(O)C1=CO[C@@H](O[C@@H]2O[C@H](CO)[C@H](O)[C@H](O)[C@H]2O)[C@@H]2C(CO)=CC[C@H]12,99.8,96.1,83.9,103,78.1,23.1,inactive,inactive,,,,,
CNC(=O)[C@H](Cc1ccccc1)NC(=O)[C@H](CC(C)C)[C@H](CSc1cccs1)C(=O)NO,4.98,8.14,11.7,4.59,63.4,56.4,inactive,inactive,,,,,
COC(=O)N1CCN(Cc2cccc(NC(=O)Nc3ccc(C)nc3)c2F)CC1,20.8,,41.1,29.8,149,90.8,inactive,inactive,,,,,
CCCCC(C=O)NC(=O)C(CC(C)C)NC(=O)OCc1ccccc1 (stereo not drawn),4.5,8.7,9.29,4.08,52.9,62.2,inactive,,,,,,
